FGF22 binding – shifts melting point of recombinant human FGF22; recombinant FGF22 thermal shift, SYPRO orange fluorescence; percent of sucrose octasulfate shift, DMSO zero; activity (Tm shift, normalised), % at 9.99 µM; 1.5% of 340,000 active;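 active means mean Tm shift, scaled 0 neutral to 100 positive control, at about 1.3% or above, every replicate too, limit read from the data; inconclusive means no clear call, values can overlap the other calls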
Target sequence (Q9HCT0 whole entry, looked up): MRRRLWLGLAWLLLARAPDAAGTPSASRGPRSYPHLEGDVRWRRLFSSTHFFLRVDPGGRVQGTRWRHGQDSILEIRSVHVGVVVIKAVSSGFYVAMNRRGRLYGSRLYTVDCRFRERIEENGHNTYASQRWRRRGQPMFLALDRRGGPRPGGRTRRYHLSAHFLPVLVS
MITF TRPM1 HTS – activators of MITF-driven TRPM1 promoter activity in SK-MEL-5 cells; activation, % at 12.5 µM; SK-MEL-5 TRPM1-promoter luciferase, 24 h; % of positive control, neutral wells = 0; 0.75% of 300,000 active;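 active means mean activation of at least 80% with every replicate also reaching 80%; inconclusive means mean reaches 80% but some replicate falls short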
MLL AF4-AF9 inh – inhibitors of human MLL-AF4/AF9 interaction. inhibition, % at 10 µM. 0.47% of 350,000 active. AlphaScreen, biotin-AF4 peptide binding to FLAG-AF9;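 active means every replicate reaching a set inhibition limit, whatever the replicate mean, cut at about 25% in these data; inconclusive means mean inhibition reaches that limit but some replicates miss it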
Wnt bcat act – activates Wnt/beta-catenin signaling in a reporter cell assay | AID 743398 | activation, % at 9.35 µM | 1.2% of 300,000 active | activator, plate reader; in the data active means activation above about 30%, passing the limit was not always enough; inconclusive means no clear call, values can overlap the other calls
esBAF inh – blocks esBAF chromatin remodeling in mouse ES cells; Bmi1-luciferase knock-in reporter, 24 h; 100% = twice the neutral-well signal; AID 602393; 2% of 350,000 active; reporter increase, % at 12.5 µM; in the data active means activation above about 40%; inconclusive means no clear call, values can overlap the other calls;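 further: a rise in the Bmi1 reporter signal indicates esBAF inhibition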
SMARCA2 act – SMARCA2 function activation, primary screen. activation, % at 9.1 µM. 1% of 370,000 active. MG213 cells, MMTV-luciferase reporter, dexamethasone, overnight; in the data active means activation above about 7.8%
esBAF Ring1 qPCR – de-represses Ring1 in mouse ESCs, confirming esBAF inhibition; shares compounds with esBAF inh; mouse ESC E14, Ring1 mRNA RT-qPCR fold change; fold change at 33 µM; 550 tested, under 10 active; AID 743176;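 active means Ring1 gene expression raised more than 2-fold over untreated cells in both replicates at either tested dose; inconclusive means only one replicate above 2-fold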;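 further: Ring1 transcript normalised to actin housekeeping signal by TaqMan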
esBAF Fgf4 qPCR – represses Fgf4 in mouse ESCs, confirming esBAF inhibition; shares compounds with esBAF inh; mouse ESC E14, Fgf4 mRNA qPCR fold change; active compounds read low; Fgf4 expression fold change at 33 µM; 4% of 550 active;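 active means Fgf4 expression under 0.8 fold of control in both repeat measurements at one or both tested doses; inconclusive means under 0.8 fold in just a single repeat measurement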;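 further: Fgf4 transcript normalised to actin in duplex TaqMan qPCR; cells exposed to compound for 24 h before lysis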
Bmi1 derepress – de-represses Bmi1 in mouse ESCs, confirming esBAF inhibition | shares compounds with esBAF inh | mouse ESE14 ES cells, Bmi1 mRNA qPCR fold; active compounds read high | fold change at 33 µM | 550 tested, under 10 active | AID 743180;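 active means Bmi1 expression fold change above 6 at either tested concentration, seen in replicate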;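 further: higher fold means more Bmi1 de-repression and stronger esBAF inhibition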
A549 tox SP – kills or reduces viability of A549 cells. 550 tested, under 10 active. shares compounds with esBAF inh. A549 cytotoxicity, plate reader. cell viability change % (negative = cytotoxic), % at 25 µM, hits read low. AID 743188; call rule not given here
HepG2 cytotox SP – HepG2 cell cytotoxicity at single point. activity change, negative = inhibition, % at 25 µM. shares compounds with esBAF inh. 4% of 550 active. AID 743189. plate reader; active compounds read low; in the data active means activity change below about -50%
HEK293 tox SP – kills or reduces viability of HEK293 cells. shares compounds with esBAF inh. HEK293 cytotoxicity, plate reader. activity change, negative = inhibition, % at 25 µM, hits read low. 3% of 550 active. AID 743190; in the data active means activity change below about -38%, passing the limit was not always enough
A number is an active result; - = inactive; ? = inconclusive; . = no result shown. A selection: hits, their analogues and other compounds. The true share with any hit is near 4.3%.

SMILES	FGF22 binding	MITF TRPM1 HTS	MLL AF4-AF9 inh	Wnt bcat act	esBAF inh	SMARCA2 act	esBAF Ring1 qPCR	esBAF Fgf4 qPCR	Bmi1 derepress	A549 tox SP	HepG2 cytotox SP	HEK293 tox SP
O=C(NCC(F)(F)F)[C@@H]1[C@@H](CO)[C@@H]2Cn3c(cccc3=O)[C@H]1N2CC1CCOCC1	-	.	-	.	-	.	.	.	.	.	.	.
CCC(=O)c1ccc(N2CCCC2)c(F)c1	.	.	.	.	57	-	-	-	-	-	-	-
COc1ccc(-c2cc(C(=O)Nc3ccc(C(N)=O)cc3)c3ccccc3n2)cc1	-	.	-	-	57.4	-	-	?	-	-	-	-
CC(=O)c1cnn(-c2ccccc2)c1C	-	-	-	-	-	-	.	.	.	.	.	.
COc1ccc(CCC(=O)O)c(C(CC(=O)O)C(=O)O)c1OS(=O)(=O)c1ccc(C)cc1 (stereo unspecified)	1.6	.	-	-	-	-	.	.	.	.	.	.
C=CCn1c(C)cc(C2=NNC(=NC(C)(C)C)SC2)c1C	-	-	-	-	.	-	.	.	.	.	.	.
Cc1ccc(S(=O)(=O)NCc2ccccc2)cc1C(=O)NC1CCC(C)CC1 (stereo unspecified)	-	-	-	-	74.1	-	-	-	-	-	-	-
O=C(CCN1CCCCC1)NCC[C@H]1CC[C@@H](NC(=O)C2CCCCC2)[C@@H](CO)O1	.	.	-	.	.	.	.	.	.	.	.	.
Cc1ccc(Cl)c2c(N=Nc3ccccc3)c(O)[nH]c12	-	-	-	-	58	-	-	-	-	-	-	-
N#Cc1ccc(-c2cn3c(n2)SCC3)cc1	-	-	-	-	60.5	-	-	-	-	-	-	-
CO[C@H]1CN(C)C(=O)c2cc(NS(=O)(=O)c3ccccc3Cl)ccc2OC[C@@H](C)NC[C@H]1C	-	.	-	.	-	.	.	.	.	.	.	.
CCCCc1nc2cc(C(=O)N3CCCC3)ccc2o1	-	-	-	-	-	-	.	.	.	.	.	.
CCC(=O)c1ccc(N2CCCCCC2)c(F)c1	.	-	.	.	74	-	-	-	-	-	-	-
O=C(Nc1cc(F)ccc1F)N[C@@H]1CC[C@H](CCNC(=O)c2cnccn2)O[C@H]1CO	-	.	-	.	-	.	.	.	.	.	.	.
NS(=O)(=O)c1cccc(NC(=O)Cn2cnc3ccccc3c2=O)c1	.	-	.	.	-	-	.	.	.	.	.	.
C[C@@H]1CN([C@H](C)CO)C(=O)c2cc(-c3cccc(F)c3)cnc2O[C@@H]1CN(C)Cc1ccccn1	-	.	-	.	-	.	.	.	.	.	.	.
O=C(c1cc2c(s1)-c1ccccc1OC2)N1CCCC1	-	-	-	55	76	-	-	-	-	-	-	-
COC(=O)c1ccc2[nH]c(C3(O)CCCCC3)c(C)c2c1	-	83.5	-	?	72.3	-	-	-	-	-	-55.7	-
COc1ccc(OCc2cc(C(=O)NC(C)Cc3cnccn3)no2)c(Cl)c1 (stereo unspecified)	-	-	-	-	61	-	-	-	-	-	-	-
Nc1ncnc2c1CN(Cc1ccccc1)CC2	-	-	-	-	-	-	.	.	.	.	.	.
COc1ccccc1NC(=O)N1CC(=O)N2[C@H](CO)[C@H](c3ccc(-c4ccc(C)cc4)cc3)[C@@H]2C1	.	.	-	.	.	.	.	.	.	.	.	.
COc1ccc(-c2cc(C(=O)N3CCN(c4ccccc4O)CC3)c3ccccc3n2)cc1	-	.	-	-	63.7	-	-	-	-	-	-	-
C[C@@H]1CN([C@@H](C)CO)C(=O)c2cc(NC(=O)CCC(F)(F)F)ccc2O[C@@H](C)CCCCO[C@@H]1CN(C)S(=O)(=O)c1ccc(F)cc1	-	.	-	.	-	.	.	.	.	.	.	.
CN(C)c1ccc(N=Nc2ccccc2C(=O)OCC(=O)Nc2ccccc2C(F)(F)F)cc1	-	-	-	-	53.5	-	-	-	-	-	-	-
CC(C)(C)C(=O)N1CCN(c2nc3ccccc3s2)CC1	-	122	-	-	64	-	-	-	-	-	-	-
